LmPK inh: LmPK (Leishmania mexicana) enzyme inhibition; Q27686; purified LmPK, Kinase-Glo ATP luminescence, 1 h; Potency, µM (doses to about 57.5 µM), usual class: inhibitors; 0.37% of 290,000 active
Target sequence (Q27686 whole entry, looked up): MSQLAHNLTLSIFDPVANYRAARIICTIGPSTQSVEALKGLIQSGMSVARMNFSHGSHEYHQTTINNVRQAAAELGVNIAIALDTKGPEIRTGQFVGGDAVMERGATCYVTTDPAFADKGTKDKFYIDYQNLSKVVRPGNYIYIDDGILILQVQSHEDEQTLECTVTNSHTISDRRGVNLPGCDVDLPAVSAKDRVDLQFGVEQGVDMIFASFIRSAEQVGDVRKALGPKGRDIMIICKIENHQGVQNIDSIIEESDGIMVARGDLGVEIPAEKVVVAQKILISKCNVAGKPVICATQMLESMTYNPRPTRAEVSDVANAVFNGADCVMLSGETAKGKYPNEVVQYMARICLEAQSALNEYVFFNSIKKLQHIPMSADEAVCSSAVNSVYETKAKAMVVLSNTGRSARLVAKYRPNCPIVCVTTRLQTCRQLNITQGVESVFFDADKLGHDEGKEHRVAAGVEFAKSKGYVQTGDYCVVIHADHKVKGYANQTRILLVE
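Screened at intermediate enzyme activity to detect both inhibitors and activators: LmPK at 0.1 nM, with a 0.5 nM enzyme column as activation reference. PEP 0.5 mM, ADP 0.1 mM; ATP detected by luminescence after 1 h.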
Pf growth 96h: P. falciparum growth inhibition at 96 hour, primary screen for plastid delayed-death inhibitors; 6.9% of 320,000 active; P. falciparum luciferase reporter growth, 96 h; AID 504834; Potency, µM (doses to about 28.7 µM), hits mostly inhibitors
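Parasite growth measured via integrated firefly luciferase reporter in P. falciparum. Infected erythrocytes at 2% hematocrit, 0.05% parasitemia final were treated 96 hours at 37 C under 5% CO2, and luminescence was read.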
Shiga inhibitor: Shiga toxin inhibition; Vero cells, Shiga toxin protein synthesis inhibition reporter; inhibition, % at 38.7 µM; 9.2% of 290,000 active; in the data active means inhibition mostly above about 28%, no sharp cut-off; inactive means mostly below about 43%
Cycloheximide cs: counter-screen hit for Shiga toxin inhibitors, cycloheximide. cell reporter, cycloheximide protein synthesis inhibition counterscreen. max response, %. 12% of 300,000 active; in the data active means max response mostly above about 13%, no sharp cut-off; inactive means mostly below about 14%; further: read at 38.3 µM for the half of the compounds with a filed dose
Pf growth 48h: inhibits P. falciparum growth in the first generation, 48 h | P. falciparum luciferase growth in erythrocytes, 48 h | Potency, µM (doses to about 28.7 µM), actives largely listed as inhibitors | 5.9% of 310,000 active | AID 504832
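Compounds are pin-transferred into medium, infected erythrocytes (2% hematocrit, 0.1% parasitemia final) are added, and plates sit one parasite generation at 37 C in 5% CO2. Detection reagent is then added and luminescence measured.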
Numbers stand for hits; i = inactive; ? = inconclusive; nt = no result shown; [ ] = dose if it differs, or a comment. Compounds with a hit are over-represented: about 22% of the library has one in this group of screens. Unless noted, the call rests on the fitted dose curve; in most records, active means well fitted inhibition curve with a large enough effect; inconclusive means small, poorly fitted or top-dose-only effect, or another doubt; inactive means no such curve, though single readings can be large or run the other way.

SMILES	LmPK inh	Pf growth 96h	Shiga inhibitor	Cycloheximide cs	Pf growth 48h
Cc1cc(=O)oc2cc(OCC(=O)N3CCN(C(=O)C4COc5ccccc5O4)CC3)c(Cl)cc12 (centres undefined)	i	13.1µM	i	i	i
N/C(=N\OC(=O)c1ccc(Br)o1)c1ccccn1	13µM	i	61	26	i
COc1cc(/C=C/C2=NNC(=O)CC2)cc(OC)c1OC	i	i	i	i	i[0.00184 µM]
Cc1cc2cc(CN(Cc3cccs3)C(=S)NCc3ccco3)c(=O)[nH]c2cc1C	i	?	i	i	i
C[C@H](NC(=O)[C@@H]1CSC2c3ccccc3C(=O)N21)C(=O)NCc1c(F)cccc1Cl (some centres undefined)	i	11.7µM	i	i	?
COc1ccc(C(=O)NC2CC2)cc1OC1CCN(Cc2cc(C)c(C)cc2C)CC1	i	?	i	i	?
Cc1ccc(CN(C)C(=O)COc2ccc(S(=O)(=O)N3CCCC3)cc2[N+](=O)[O-])c(C)c1	nt	?	nt	nt	11.7µM
CCC1CC=CC2C1C(=O)N(Cc1ccccc1)C2c1ccoc1 (centres undefined)	nt	nt	i	i	nt
Cc1[nH]n(-c2ccccc2)c(=O)c1N=Nc1ccc(Cl)cc1	i	i	nt	i	i
CCOC(=O)/C(N=Nc1ccc(C(=O)O)cc1[N+](=O)[O-])=C(\C)O	i	i	i	i	i
Cc1ccc(C(=O)NC(=S)NCc2cccnc2)cc1C	i	9.28µM	i	i	?
CC(O)/C=C/c1ccc2ccccc2n1 (centres undefined)	i	nt	33.0	23.2	i
CCC(COC(=O)NC)NC(=O)Oc1ccccc1 (centres undefined)	i	4.7µM	i	i	i
COCCCn1c(N)c(C(=O)OCCOC)c2nc3ccccc3nc21	i	?	i	i	i
CCCN(C(=O)c1cnccn1)c1c(N)n(Cc2ccccc2)c(=O)[nH]c1=O	nt	i	nt	nt	i
Cc1ccc(S(=O)(=O)Oc2ccc(C3C4=C(CCCC4=O)N(CCC(=O)O)C4=C3C(=O)CCC4)cc2Cl)cc1	i	3.3µM	i	i	3.3µM
Cc1ccc(NC(=S)Nc2cccc3cnccc23)cc1	i	?	i	25.7	?
S=c1[nH]cnc2scc(-c3ccc(Cl)cc3)c12	i	?	i	i	?
CC(C)OCCCN(CC(O)c1ccccc1)CC(O)c1ccccc1 (centres undefined)	i	?	i	i	10.4µM
Cc1c(C)c2c(OCC(=O)N3CCC(C(=O)NCC(C)C)CC3)cc3c(c2oc1=O)CCC(C)(C)O3	i	i	i	i	?
CC(C)Cn1c(N)c(C(=O)COC(=O)CC23CC4CC(CC(C4)C2)C3)c(=O)n(C)c1=O	i	?	i	i	nt
CCN(c1ccccc1)S(=O)(=O)c1ccc(C(=O)Nc2ncccc2O)cc1	i	5.86µM	i	i	?
CCOc1ccc(C(=O)C2CCN(C(=O)c3ccc([N+](=O)[O-])cc3)CC2)cc1	i	?	i	i	i
Cc1cc(-c2nn(-c3ccccc3F)cc2CN2CCCC(C(N)=O)C2)c(C)s1 (centres undefined)	i	?	i	i	?
COc1ccccc1C(=O)Nc1ccc(OCC(=O)N2CC(C)CC(C)C2)cc1 (centres undefined)	nt	?	nt	nt	i
SMILES	LmPK inh	Pf growth 96h	Shiga inhibitor	Cycloheximide cs	Pf growth 48h
CC[C@H](C)[C@H](NC(=O)[C@H](CCCNC(=N)N)NC(=O)[C@@H](NC(=O)[C@H](CCCNC(=N)N)NC(=O)[C@H](CCCCN)NC(=O)[C@H](CCCNC(=N)N)NC(=O)[C@@H](NC(=O)[C@H](CC(N)=O)NC(=O)[C@@H](N)CS)[C@@H](C)O)[C@@H](C)CC)C(=O)N[C@@H](CCC(N)=O)C(=O)N[C@@H](CCCNC(=N)N)C(=O)NCC(=O)N1CCC[C@H]1C(=O)NCC(=O)N[C@@H](CCCNC(=N)N)C(=O)N[C@@H](C)C(=O)N[C@@H](Cc1ccccc1)C(=O)N[C@H](C(=O)N[C@H](C(=O)N[C@H](C(=O)NCC(=O)N[C@@H](CCCCN)C(=O)O)[C@@H](C)CC)[C@@H](C)O)C(C)C	nt	nt	i	i	nt
Fc1ccc(CNc2ccc(N3CCN(Cc4ccccc4)CC3)cc2)cc1	i	9.3µM	i	i	i
CCCc1nnc(NC(=O)CCC(=O)N2CCN(CCOc3ccc(C)cc3)CC2)s1	i	?	i	i	10.4µM
CC(=O)N[C@@H]1C(O[C@H]2O[C@H](C(=O)O)C(O)[C@H](O)[C@H]2O)[C@H](O)[C@@H](CO)O[C@H]1O[C@@H]1C(C(=O)O)O[C@@H](O[C@H]2[C@H](O)[C@@H](CO)OC(O)[C@@H]2NC(C)=O)[C@H](O)[C@H]1O (some centres undefined)	nt	1.69µM	nt	nt	i
C/C(=N\NC(=O)c1cc(-c2cccc([N+](=O)[O-])c2)n[nH]1)c1ccccc1O	i	?	i	i	i
NS(=O)(=O)c1ccc(Nc2nc(-c3ccc(F)cc3)cs2)cc1	i	i	i	i	i
Cc1cccc(/C(N)=N/OC(=O)c2ccc(Cl)cc2Cl)c1	7.9µM	i	72	70	i
Cc1ccc2oc(C(=O)NCCCN3CCOCC3)c(C)c2c1	i	i	71	44	i
Cc1cccc(C(=O)NCCC(=O)Nc2ccc(F)c([N+](=O)[O-])c2)c1	i	i	i	i	i
Cc1nn(Cc2c(Cl)cccc2Cl)c(Cl)c1/C=N/NC(=O)c1cccnc1	i	?	41.3	15.8	?
COc1cc(C(=O)Nc2ccc(S(=O)(=O)N3CCCCC3C)cc2)cc(OC)c1OC (centres undefined)	i	?	i	i	8.3µM
COc1ccc2oc(C(=O)OCC(=O)Nc3ccc(N4CCOCC4)cc3)c(C)c2c1	nt	i	nt	nt	i
Cc1c(C)c2ccc(OCC(=O)NCCCn3ccnc3)c(C)c2oc1=O	i	?	i	i	?
CCc1cc(C(=O)NC(C)C2CCCO2)cs1 (centres undefined)	i	i	61.7	39.7	i
COc1cc(-n2c(N)c(C(=O)NCc3ccco3)c3nc4ccccc4nc32)cc(OC)c1OC	i	13.1µM	i	i	11.7µM
CC1CCCN(S(=O)(=O)c2ccc(NC(=O)C3CC(=O)N(c4ccccc4)C3)cc2)C1 (centres undefined)	i	9.3µM	i	i	i
CCC(C)(C)n1nnnc1C(c1cc2ccc(C)cc2[nH]c1=O)N(Cc1cccnc1)Cc1ccco1 (centres undefined)	i	i	i	i	12µM
Cc1cccc(COCCN2CCN(S(=O)(=O)c3ccccc3)CCC2=O)c1	i	15µM	i	i	i
Cc1ccc(N2CC(C(=O)Nc3ccc(C)c(S(=O)(=O)N(C)C)c3)CC2=O)cc1 (centres undefined)	i	?	i	i	?
O=C(CSc1nnc(-c2ccncc2)o1)c1cccc([N+](=O)[O-])c1	i	i	i	i	i
O=C(O)CCc1ccc(-c2ccc(F)cc2)n1CC(=O)O	i	i	i	i	i
CCn1c(NCc2ccccc2Cl)nc2ccccc21	i	i	24.4	i	?
CC(=O)N1CCC2(CC1)CC(=O)c1cc(OCC(=O)N3CCCC3)ccc1O2	i	?	i	i	i
COc1ccccc1N1CCN(C(=O)c2ccc(Cl)c(S(=O)(=O)NCc3ccco3)c2)CC1	i	nt	i	28.4	?
COc1cc(C(=O)OCCCN2CCOCC2)ccc1O	i	i	i	17	i
SMILES	LmPK inh	Pf growth 96h	Shiga inhibitor	Cycloheximide cs	Pf growth 48h
O=C(NCc1ccccc1C(F)(F)F)C1CCC(=O)N(CCCc2ccccc2)C1 (centres undefined)	i	i	i	i	i
CC(C)CC(=O)Nc1ccc(Nc2ccccc2)cc1	i	i	36.3	i	i
Cc1ccc(-n2nnnc2-c2cnc(-c3cccnc3)nc2C(F)(F)F)cc1	i	?	i	i	nt
COc1ccc(N2CCN(C(=O)CCc3nnc4ccc(N5CCCC5)nn34)CC2)cc1	i	12µM	i	i	?
CC(=O)OC(C#CCN1CCOCC1)c1ccccc1 (centres undefined)	i	nt	i	i	?
CCn1c(NCc2cc(Br)ccc2NS(=O)(=O)c2ccc(C)cc2)nc2ccccc21	i	4.65µM	i	i	?

High-throughput results as filed in PubChem BioAssay.
